Measured values taken from the supplement of paper PMC7765376.
Counter-ions that a name gives are not always drawn. Over roughly 1,500 compounds, “Excess HSA synergy score (sum over dose matrix of excess over highest single agent)” has its median near 43; the lowest 2% begin near -900. This is one part of a sample in which the lowest values are shown more often than they occur.

Tested on: PEO-1
Assay: Excess HSA synergy score (sum over dose matrix of excess over highest single agent) (score (summed % response)); higher = less synergy / more antagonism (negative = synergy)
Settings: 72 h, read-out: viability/apoptosis luminescence (CellTiter-Glo or Caspase3-Glo / not stated per table)
[1] = matrix design: 6x6, 5-fold dilutions (primary screen)

| Structure (SMILES) | Excess HSA synergy score [1] | Excess HSA synergy score (matrix design: 10x10, 9-step dilutions (confirmatory)) |
| --- | --- | --- |
| COc1cc([C@@H]2c3cc4c(cc3[C@@H](O[C@@H]3O[C@@H]5CO[C@@H](c6cccs6)O[C@H]5[C@H](O)[C@H]3O)[C@H]3COC(=O)[C@H]23)OCO4)cc(OC)c1O [Teniposide] + CC[C@H](NC(=O)[C@H](C)NC)C(=O)N1C[C@@H](O)C[C@H]1Cc1c(-c2[nH]c3cc(F)ccc3c2C[C@@H]2C[C@H](O)CN2C(=O)[C@H](CC)NC(=O)[C@H](C)NC)[nH]c2cc(F)ccc12 [Birinapant] | -151 | -1360 |
| C[C@@]12C[C@@]3(O)O[C@@H](O1)[C@]1(COC(=O)c4ccccc4)[C@H]3C[C@@]12O[C@@H]1O[C@H](CO)[C@@H](O)[C@H](O)[C@H]1O [Paeoniflorin] + CC[C@H](NC(=O)[C@H](C)NC)C(=O)N1C[C@@H](O)C[C@H]1Cc1c(-c2[nH]c3cc(F)ccc3c2C[C@@H]2C[C@H](O)CN2C(=O)[C@H](CC)NC(=O)[C@H](C)NC)[nH]c2cc(F)ccc12 [Birinapant] | 211 | – |
| COc1ccc(C(C)=O)c(O)c1 [Paeonol] + CC[C@H](NC(=O)[C@H](C)NC)C(=O)N1C[C@@H](O)C[C@H]1Cc1c(-c2[nH]c3cc(F)ccc3c2C[C@@H]2C[C@H](O)CN2C(=O)[C@H](CC)NC(=O)[C@H](C)NC)[nH]c2cc(F)ccc12 [Birinapant] | 176 | – |
| COC(=O)N[C@H](C(=O)N[C@@H](Cc1ccccc1)[C@@H](O)CN(Cc1ccc(-c2ccccn2)cc1)NC(=O)[C@@H](NC(=O)OC)C(C)(C)C)C(C)(C)C [Atazanavir sulfate] + CC[C@H](NC(=O)[C@H](C)NC)C(=O)N1C[C@@H](O)C[C@H]1Cc1c(-c2[nH]c3cc(F)ccc3c2C[C@@H]2C[C@H](O)CN2C(=O)[C@H](CC)NC(=O)[C@H](C)NC)[nH]c2cc(F)ccc12 [Birinapant] | 154 | – |
| COc1cc([C@@H]2c3cc4c(cc3[C@@H](O[C@@H]3O[C@@H]5CO[C@@H](C)O[C@H]5[C@H](O)[C@H]3O)[C@H]3COC(=O)[C@H]23)OCO4)cc(OC)c1O [Etoposide] + CC[C@H](NC(=O)[C@H](C)NC)C(=O)N1C[C@@H](O)C[C@H]1Cc1c(-c2[nH]c3cc(F)ccc3c2C[C@@H]2C[C@H](O)CN2C(=O)[C@H](CC)NC(=O)[C@H](C)NC)[nH]c2cc(F)ccc12 [Birinapant] | -89.6 | – |
| Nc1cccc(-c2cc3c(Oc4cccc(O)c4)ncnc3[nH]2)c1 + CC[C@H](NC(=O)[C@H](C)NC)C(=O)N1C[C@@H](O)C[C@H]1Cc1c(-c2[nH]c3cc(F)ccc3c2C[C@@H]2C[C@H](O)CN2C(=O)[C@H](CC)NC(=O)[C@H](C)NC)[nH]c2cc(F)ccc12 [Birinapant] | 63.5 | – |
| Cn1cnc(N)c2ncnc1-2 [3-Methyladenine] + CC[C@H](NC(=O)[C@H](C)NC)C(=O)N1C[C@@H](O)C[C@H]1Cc1c(-c2[nH]c3cc(F)ccc3c2C[C@@H]2C[C@H](O)CN2C(=O)[C@H](CC)NC(=O)[C@H](C)NC)[nH]c2cc(F)ccc12 [Birinapant] | 238 | – |
| CC(C)(C)[C@H](NC(=O)c1ccc(N)c(Cl)c1)C(=O)N1CCC[C@H]1C(=O)N[C@H](C#N)CC(=O)O + CC[C@H](NC(=O)[C@H](C)NC)C(=O)N1C[C@@H](O)C[C@H]1Cc1c(-c2[nH]c3cc(F)ccc3c2C[C@@H]2C[C@H](O)CN2C(=O)[C@H](CC)NC(=O)[C@H](C)NC)[nH]c2cc(F)ccc12 [Birinapant] | 307 | – |
| COc1ccc(C2=N[C@@H](c3ccc(Cl)cc3)[C@@H](c3ccc(Cl)cc3)N2C(=O)N2CCNC(=O)C2)c(OC(C)C)c1 [Nutlin-3] + CC[C@H](NC(=O)[C@H](C)NC)C(=O)N1C[C@@H](O)C[C@H]1Cc1c(-c2[nH]c3cc(F)ccc3c2C[C@@H]2C[C@H](O)CN2C(=O)[C@H](CC)NC(=O)[C@H](C)NC)[nH]c2cc(F)ccc12 [Birinapant] | 264 | – |
| NC(=O)c1ccc(N(C(N)=O)c2c(F)cccc2F)nc1-c1ccc(F)cc1F + CC[C@H](NC(=O)[C@H](C)NC)C(=O)N1C[C@@H](O)C[C@H]1Cc1c(-c2[nH]c3cc(F)ccc3c2C[C@@H]2C[C@H](O)CN2C(=O)[C@H](CC)NC(=O)[C@H](C)NC)[nH]c2cc(F)ccc12 [Birinapant] | 69.1 | – |
| CCS(=O)(=O)N1CC(CC#N)(n2cc(-c3ncnc4[nH]ccc34)cn2)C1 [Baricitinib] + CC[C@H](NC(=O)[C@H](C)NC)C(=O)N1C[C@@H](O)C[C@H]1Cc1c(-c2[nH]c3cc(F)ccc3c2C[C@@H]2C[C@H](O)CN2C(=O)[C@H](CC)NC(=O)[C@H](C)NC)[nH]c2cc(F)ccc12 [Birinapant] | 48.3 | – |
| CN(C)c1ccc(C(=C2C=CC(=[N+](C)C)C=C2)c2ccc(N(C)C)cc2)cc1 [Methylrosaniline chloride] + CC[C@H](NC(=O)[C@H](C)NC)C(=O)N1C[C@@H](O)C[C@H]1Cc1c(-c2[nH]c3cc(F)ccc3c2C[C@@H]2C[C@H](O)CN2C(=O)[C@H](CC)NC(=O)[C@H](C)NC)[nH]c2cc(F)ccc12 [Birinapant] | -147 | – |
| Cc1[nH]c(/C=C2\C(=O)Nc3ccccc32)c(C)c1CCC(=O)O [Orantinib] + CC[C@H](NC(=O)[C@H](C)NC)C(=O)N1C[C@@H](O)C[C@H]1Cc1c(-c2[nH]c3cc(F)ccc3c2C[C@@H]2C[C@H](O)CN2C(=O)[C@H](CC)NC(=O)[C@H](C)NC)[nH]c2cc(F)ccc12 [Birinapant] | 23.6 | – |
| COc1ccc(C(=O)CC2(O)C(=O)Nc3c(Cl)ccc(Cl)c32)cc1 (stereo unspecified) + CC[C@H](NC(=O)[C@H](C)NC)C(=O)N1C[C@@H](O)C[C@H]1Cc1c(-c2[nH]c3cc(F)ccc3c2C[C@@H]2C[C@H](O)CN2C(=O)[C@H](CC)NC(=O)[C@H](C)NC)[nH]c2cc(F)ccc12 [Birinapant] | 27 | – |
| N#CC(c1ccnc(OCc2ccc(CN3CCOCC3)cc2)n1)c1nc2ccccc2s1 (stereo unspecified) + CC[C@H](NC(=O)[C@H](C)NC)C(=O)N1C[C@@H](O)C[C@H]1Cc1c(-c2[nH]c3cc(F)ccc3c2C[C@@H]2C[C@H](O)CN2C(=O)[C@H](CC)NC(=O)[C@H](C)NC)[nH]c2cc(F)ccc12 [Birinapant] | 104 | – |
